# From PubChem BioAssay
# Rows were chosen to be rich in hits. Some 3.5% of all compounds tested hit in one or more screens of this group.
# Tb PYK inh: blocks Trypanosoma brucei pyruvate kinase; TbPYK enzyme, Kinase-Glo Plus ATP luminescence, 45 min; Potency, µM (highest dose often 76.8 µM), without a hit: top-dose activity, negative = inhibition, hits mostly inhibitors; 410,000 tested, 0.12% active; AID 624173; also: % is scaled to controls: 0 for no effect and ±100 for the full control effect; nearly all actives have a fitted effect of over 50% in size
#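 Luminescent Kinase-Glo Plus end-point after 45 min room-temperature reaction of T. brucei pyruvate kinase started with 130 uM ADP (final). Buffer TEA 50 mM pH 7.2 with KCl, MgCl2, BSA, Tween-20; titration-based qHTS with fitted concentration-effect curves.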
# Sm TGR inh: inhibitors of Schistosoma mansoni thioredoxin glutathione reductase; Q962Y6; 360,000 tested, 3% active; Potency, µM (titrated, usually from 114 µM), inactives show top-dose activity change, negative = inhibition, usual class: inhibitors; purified TGR, DTNB reduction, TNB absorbance 405 nm; also: % is scaled to controls: 0 for no effect and ±100 for the full control effect; nearly all actives have a fitted effect of over 60% in size
#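 TGR 20 nM + NADPH 100 uM (dispensed conc.), cpd preinc 15 min RT; start with NADPH (500 uM addition) then DTNB (15 mM addition). Kinetic TNB absorbance, 405 nm filter. Four-parameter Hill fit across titration.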
# RE007 growth inh: less growth of the S. pombe RE007 Vpr strain. AID 651644. Potency, µM (highest dose often 92.2 µM), for inactives: top-dose activity change, negative = less growth, actives largely listed as inhibitors. 360,000 tested, 0.21% active. S. pombe RE007 Vpr strain, BacTiter-Glo ATP luminescence, 24 h; active = well fitted falling curve with a large enough effect; inconclusive = small, poorly fitted or top-dose-only effect; inactive = no such curve, though single readings can be large or run the other way; also: % is scaled to controls: 0 for no effect and ±100 for the full control effect; nearly all actives have a fitted effect of over 50% in size
#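 Fission yeast strain RE007, carrying one chromosomally integrated HIV-1 vpr copy, was seeded at OD 0.01 in PMG+AL medium with 23 nL pinned compound. After 24 h at 30 °C and 99% humidity, viability was read by BacTiter-Glo luminescence.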
# NS1 function inh: inhibitors of influenza NS1 protein function | Potency, µM (titrated, usually from 46.1 µM), without a hit: at the top dose activity, positive = more growth | 270,000 tested, 0.4% active | AID 2326; calls by dose curve; also: actives are rising curves; nearly all actives have a fitted effect of over 50% in size
#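 OD600 was taken as the measure of yeast growth restored by compound in an NS1-expressing S. cerevisiae strain. Cells had been washed out of glucose medium and diluted 1:100 into galactose -URA medium, pH 6.0.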
# LmPK inh: blocks Leishmania mexicana pyruvate kinase activity; Q27686; purified LmPK, Kinase-Glo ATP luminescence, 1 h; Potency, µM (top dose mostly 57.5 µM), inactives show at the highest dose activity change, negative = inhibition, usual class: inhibitors; 290,000 tested, 0.37% active; AID 1721; also: % is scaled to controls: 0 for no effect and ±100 for the full control effect
#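 Purified LmPK (0.1 nM) with 0.5 mM PEP and 0.1 mM ADP in imidazole buffer pH 7.2 with MgCl2/KCl, 1 h at room temperature. ATP formed was read by luciferase luminescence and normalized to no-enzyme and uninhibited controls.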
# Giardia FBPA inh: inhibitors of Giardia lamblia fructose-1,6-bisphosphate aldolase; Potency, µM (top dose mostly 59.6 µM), without a hit: top-dose activity, negative = inhibition, hits mostly inhibitors; purified Giardia FBPA; 290,000 tested, 0.71% active; A8B2U2; also: % is scaled to controls: 0 for no effect and ±100 for the full control effect; nearly all actives have a fitted effect of over 55% in size
# Target sequence (A8B2U2 whole entry, looked up): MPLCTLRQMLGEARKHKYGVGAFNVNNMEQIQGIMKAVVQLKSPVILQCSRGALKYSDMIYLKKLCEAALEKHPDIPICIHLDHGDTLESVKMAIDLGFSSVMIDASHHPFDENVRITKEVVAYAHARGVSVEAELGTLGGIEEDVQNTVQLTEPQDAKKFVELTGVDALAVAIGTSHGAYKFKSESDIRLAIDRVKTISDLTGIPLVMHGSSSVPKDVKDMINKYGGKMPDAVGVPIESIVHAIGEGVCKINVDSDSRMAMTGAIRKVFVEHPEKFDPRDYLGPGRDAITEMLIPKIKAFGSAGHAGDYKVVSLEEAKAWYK
#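 40 nM FBPA preincubated 10 min at RT with compound (up to 57.5 uM final), then substrate plus GAPDH/TPI/NAD/arsenate coupling and diaphorase/resazurin added. Fluorescence read after 20 min at RT, 525/598 nm.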
# * marks the source's active call; other numbers are inactive results; ? = inconclusive; . = no result shown; [ ] = dose if it differs, or a comment. Unless noted, calls follow the shape of the dose curve; as a rule, active = well fitted curve in the direction sought with a large enough effect; inconclusive = small, poorly fitted or top-dose-only effect, or another doubt; inactive = no such curve, though single readings can be large; an effect the other way counts as inactive or inconclusive. Potency is read from the fitted curve at half-maximal effect.
SMILES,Tb PYK inh,Sm TGR inh,RE007 growth inh,NS1 function inh,LmPK inh,Giardia FBPA inh
CC1=C(C(=O)O)N2C(=O)C(NC(=O)C(N)C3=CCC=CC3)C2SC1 (stereo not given),.,.,.,.,.,7.9µM*
Cc1cc(=O)[nH]c(N/N=C/c2c(C)nn(-c3ccccc3)c2C)n1,3%,-10%,8%,.,1%,-4%
Cc1ccccc1Nc1c2c(nc3nncn13)CCC2,0%,?,.,.,.,.
O=C1C=C(NC2=CC3OC(c4ccccc4)OCC3OC2=O)CCC1 (stereo not given),-18%,25µM*,-27%,-15%,-3%,5%
Cc1cccc(C)c1NC(=O)c1csc2c1CCCC2,-9%,9%,.,.,.,.
Cc1ccc(Cn2ccn(Cc3ccc(C)cc3)c(=O)c2=O)cc1,4%,7%,.,.,.,.
O=C(O)c1ccc(Cl)c2c1C1C=CCC1C(c1ccccn1)N2 (stereo not given),.,?,.,0%,13%,?
Cc1ccc(CNC(=O)C2CC3Cn4c(nc5ccccc54)C3N2C)o1 (stereo not given),-22%,35µM*,-7%,.,.,.
CCOC(=O)c1ccc(CN(Cc2ccc(Br)cc2)S(=O)(=O)c2cccc(C(F)(F)F)c2)cc1,2%,11%,.,.,.,.
O=C(C1CCCN(C2CC(=O)N(c3ccc(Cl)cc3)C2=O)C1)N1CCCC1 (stereo not given),3%,40µM*,5.6µM*,-12%,3%,.
O=[N+]([O-])c1nn(-c2ccc3c(c2)OCCO3)n(O)c1=NC1CCCCCC1,4%,35µM*,2%,-59%,3%,-11%
COc1ccc(C(=O)NC(=S)Nc2nnn(C)n2)cc1,-13%,-26%,.,3%,4%,1.8µM*
CN1/C(=C\C=O)C(C)(C)c2ccccc21,-2%,21%,4%,.,5%,-4%
COc1cc(CNc2ccccc2SC)ccc1O,-26%,2.2µM*,-5%,-19%,0%,-25%
CCOc1cc(C2c3c(-c4cc(C)ccc4O)n[nH]c3C(=O)N2CCCOC(C)C)ccc1O (stereo not given),-9%,8%,.,.,.,.
CCc1ccc(CNC(=O)CCSCc2ccccc2F)cc1,-2%,6%,.,.,.,.
CCOc1ccc(CN(C)CC(=O)NCc2ccccc2)cc1,3%,2%,7%,3%,2%,6%
OC1=C(O)c2nc3cc(F)ccc3nc21,-1%,13µM*,15%,-8%,-12%,?
COC(c1ccccc1)C(C)C(OC)C(C)C(OC)C(C)C(C)=O (stereo not given),.,.,.,.,.,0%[12.9 µM]
O=C(O)CCc1ccc(-c2ccc(F)cc2)n1CC(=O)O,1%,?,2%,11%,7%,10%
O=C(NC(=S)Nc1cccnc1)c1cccc(Cl)c1,-2%,.,0%,.,.,.
CN(CC(=O)NCc1ccccc1Cl)CC(=O)Nc1ccccc1Br,-2%,-1%,2%,.,.,.
Cc1ccc(C(=O)Nc2nnc(S(=O)(=O)N3CCCCCC3)s2)cc1,0%,-19%,1%,5%,0%,-16%
O=C(O)CCc1ccc(-c2ccc(Br)cc2)n1NC(=O)c1ccc([N+](=O)[O-])cc1,0%,45µM*,0%,2%,9%,4%
c1ccc(Nc2ccc(Nc3ccccc3)cc2)cc1,2%,?,-17%,.,.,.
SMILES,Tb PYK inh,Sm TGR inh,RE007 growth inh,NS1 function inh,LmPK inh,Giardia FBPA inh
CCCOc1ccc(N2C(=O)CC(N3CC=C(c4ccccc4)CC3)C2=O)cc1 (stereo not given),-7%,28µM*,?,-6%,1%,-1%
COc1ccc(S(=O)(=O)c2c(O)c3ccc(C(=O)NCc4ccccc4)cc3[nH]c2=O)cc1,3%,-1%,.,.,.,.
O=C(N/N=C/c1cc(Br)c(O)c(Br)c1)c1cccnc1,5%,89µM*,13%,-2%,4%,-23%
O=C1c2cccc3c2[C@@H](CCC3)CN1[C@@H]1CN2CCC1CC2,1%,.,.,.,.,.
C[C@H](CN1CCCC1)C(=O)c1ccc(C(F)(F)F)cc1,0%,.,.,.,.,.
N/C(=N\OC(=O)c1ccc(Cl)cc1Cl)c1ccccc1,?,-21%,-23%,-106%,11µM*,14%
N#CCCn1cc(C=C(C#N)C#N)c(-c2ccc(-c3ccccc3)cc2)n1,-10%,5µM*,.,21%,-6%,-11%
COc1ccc(CCNC(=O)CCCn2nc(C)c3sc4ccccc4c3c2=O)cc1OC,4%,1%,.,.,.,.
CC1CCN(C2CC(=O)N(c3ccc(Br)cc3Br)C2=O)CC1 (stereo not given),-2%,20µM*,40µM*,-88%,4%,0%
COc1cc(NC(=O)Cn2c(=O)n(CC3CCC(C(=O)NCCc4ccccc4)CC3)c(=O)c3ccccc32)cc(OC)c1 (stereo not given),-19%,-4%,.,.,.,.
Cc1ccc(S(=O)(=O)Nc2ccc(O)c3ccccc23)c(C)c1,-20%,8.9µM*,-10%,-5%,8.9µM*,?
CC(C)c1nnc(NC(=O)CCS(=O)(=O)c2nc(-c3cccs3)cc(C(F)(F)F)n2)s1,-6%,20µM*,-10%,2%,6%,2%
Oc1ccc2ccccc2c1CN1CCCC1,0%,2.5µM*,-16%,1%,6%,-8%
CCCCOc1ccccc1C1NC(=O)NC(C)=C1C(=O)OCc1ccco1 (stereo not given),-11%,45µM*,1%,12%,0%,2%
CCC(=O)NC(c1cccs1)c1cc([N+](=O)[O-])c2cccnc2c1OC (stereo not given),5%,40µM*,.,.,.,.
CCOc1ccc(C(=O)N2CC(=O)Nc3ccc(C)cc3C2c2ccc(F)cc2)cc1OCC (stereo not given),2%,1%,.,.,.,.
COc1ccc(/C=C/C(=O)Nc2nc(-c3cccs3)ns2)cc1OC,5%,-3%,.,.,.,.
O=C(NCc1ccco1)c1ccccc1F,10%,45µM*,13%,1%,2%,0%
Cc1ccc(NC(=O)CNC(=O)OCc2ccccc2)cc1C,3%,0.11µM*,1%,-8%,-8%,-1%
